Compound activity (PubChem BioAssay)
Marburg entry inh: qHTS for inhibitors of binding or entry into cells for Marburg Virus | hit rate 1.8% among 300,000 | Potency, µM (titrated, usually from 37.8 µM), usual class: inhibitors | Marburg virus pseudotyped entry inhibition, cell reporter; calls by dose curve; tested in HEK293 cells
Pf growth 48h: Primary qHTS for delayed death inhibitors of the malarial parasite plastid, 48 hour incubation; P. falciparum luciferase growth in erythrocytes, 48 h; AID 504832, 2011; hit rate 5.9% among 310,000; Potency, µM (top dose mostly 28.7 µM), most hits filed as inhibitors
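Parasite viability was followed by luminescence of a genomically integrated firefly luciferase. Cultures held 0.1% parasitemia at 2% hematocrit (final), incubated under 5% CO2 at 37 C.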
HCV inhibitor: qHTS Assay for Inhibitors of Hepatitis C Virus (HCV) | Huh7.5.1 HCVcc-Cre infection, luciferase reporter, 44 h | Potency, µM (doses to about 41.8 µM), hits mostly inhibitors | hit rate 3.4% among 340,000
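Whole-lifecycle infectious HCVcc-Cre system; cells 1,000/well, compound then virus (~0.5 moi) added 4 h after plating, 44 h culture. Luciferase read 15 sec following 15 min substrate incubation, room temp.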
HCMV antiviral: qHTS Assay for inhibitors of the human cytomegalovirus (HCMV) | AID 1259415, 2018 | hit rate 4.5% among 410,000 | HFF cells, HCMV-luciferase reporter, 72 h; hits give low values | activity change, negative = inhibition, % at 57.5 µM; in the data active = activity change below about -60%; inconclusive = no clear call, values can overlap the other calls; inactive = above about -39%
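Two compound doses tested in HFFs infected with HCMV-luciferase, MOI 1 PFU/cell, 72 h at 37C. Lysate luminescence read with OneGlo; data normalized against buffer-only and 10uM Salinomycin inhibitor controls.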
Pf growth 96h: Primary qHTS for delayed death inhibitors of the malarial parasite plastid, 96 hour incubation; Potency, µM (series often up to 28.7 µM), usual class: inhibitors; AID 504834, 2011; P. falciparum luciferase reporter growth, 96 h; hit rate 6.9% among 320,000
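Plates of compound plus infected erythrocytes (2% hematocrit, 0.05% parasitemia final) incubate 96 hours, 37 C, 5% CO2. Detection reagent added; reduced luminescence from the parasites' luciferase reporter flags inhibition.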
Lassa entry inh: qHTS for Inhibitors of binding or entry into cells for Lassa Virus; Lassa virus pseudotype entry inhibition, cell reporter; Potency, µM (highest dose often 37.9 µM), hits mostly inhibitors; hit rate 1.2% among 300,000; AID 540256, 2011; calls by dose curve; tested in HEK293 cells; also: nearly all actives have a fitted effect of over 50% in size
Each line names hits and unclear results; the compound was inactive in the other large screens. The list is not random: actives were taken first. Their share in the collection is about 14%. Unless noted, calls follow the shape of the dose curve; as a rule, active = well fitted inhibition curve with a large enough effect; inconclusive = small, poorly fitted or top-dose-only effect, or another doubt; inactive = no such curve, though single readings can be large or run the other way.

COc1ccc(OC)c(NC(=O)c2cc3cccc(OC)c3oc2=O)c1	none (no result: Marburg entry inh, Pf growth 48h, HCV inhibitor, Pf growth 96h)
COc1ccc(Cl)cc1NC(=O)CN1CCC(NC(=O)C2CC2)CC1	Marburg entry inh inconclusive, Pf growth 48h inconclusive, HCMV antiviral -77
Cc1noc(C)c1COC(=O)c1ccc2c(c1)OCO2	Pf growth 96h 7.4µM (no result: Pf growth 48h)
CCOC(=O)c1[nH]c2c(c1-c1ccccc1)C(=O)CC(c1ccc(OCC)cc1)C2 (stereo not drawn)	Pf growth 96h 10µM
O=C(Nc1cccc2[nH]ncc12)c1ccc(F)cc1	Marburg entry inh inconclusive, HCMV antiviral -75.7
CC1=C(C(=O)Nc2cccnc2)C(c2ccccc2)n2nc(-c3ccc(O)cc3)nc2N1 (stereo not drawn)	none (no result: Pf growth 48h, HCV inhibitor, Pf growth 96h)
O=C(Nc1cccc(S(=O)(=O)N2CCOCC2)c1)c1cn(-c2ccccc2)nc1-c1ccccc1	Marburg entry inh inconclusive, HCMV antiviral -64, Pf growth 96h 10µM, Lassa entry inh inconclusive
CC(=O)c1c(CC(=O)O)[nH]n(-c2nc3ccccc3s2)c1=O	none (no result: Pf growth 48h)
CC1CCCCC1NS(=O)(=O)c1ccc(S(=O)(=O)N2CCN(CCC#N)CC2)cc1 (stereo not drawn)	Pf growth 48h 13µM (no result: Marburg entry inh, Lassa entry inh)
CCOC(=O)CCCCCC(=O)Nc1ccc2c(c1)C(=O)N([C@H](C)CO)C[C@@H](C)[C@@H](CN(C)C(=O)CCC(F)(F)F)OCCCC[C@H](C)O2	none (no result: Marburg entry inh, Pf growth 48h, HCV inhibitor, Pf growth 96h, Lassa entry inh)
COCCn1c(C)cc(C(=O)CSc2ccc(NC(C)=O)cc2)c1C	none
COC(=O)[C@@]12C[C@@H](CC(=O)NCC34CC5CC(CC(C5)C3)C4)C(=O)N(CCc3ccc(OC)c(OC)c3)C1=CCC(C)(C)C2	none (no result: Marburg entry inh, Pf growth 48h, HCV inhibitor, Pf growth 96h, Lassa entry inh)
COc1ccc(C(=O)N2CCc3cc(OC)c(OC)cc3C2c2ccc(OC)c(OC)c2)cc1 (stereo not drawn)	Marburg entry inh inconclusive, Pf growth 48h inconclusive, Pf growth 96h inconclusive, Lassa entry inh 5µM
C#CCCCO/N=C1/C[C@@H](O)[C@@H](O)[C@@H]2[C@@H]3C(=O)N(Cc4ccccc4)C(=O)[C@H]3CC[C@H]12	none (no result: Pf growth 48h, HCV inhibitor, HCMV antiviral, Pf growth 96h, Lassa entry inh)
COc1ccc(CCNC(=O)CNC(=O)N2CC(=O)Nc3ccccc32)cc1OC	none (no result: Marburg entry inh, Pf growth 48h, HCV inhibitor, Pf growth 96h, Lassa entry inh)
Cc1csc(NC(=O)CSc2nc3ccccc3c(=O)[nH]2)n1	Marburg entry inh 4.6µM, Lassa entry inh inconclusive
COc1cccc(/C=C/C(=O)Nc2ccc3nc4n(c(=O)c3c2)CCCC4)c1OC	Pf growth 48h 2.08µM, HCV inhibitor inconclusive, HCMV antiviral inconclusive, Pf growth 96h inconclusive (no result: Marburg entry inh, Lassa entry inh)
COc1cccc(NC(=O)N2C3CCCC2CC(NC(=O)C2CC2)C3)c1 (stereo not drawn)	Pf growth 96h 1.5µM
COc1ccccc1NC(=O)Nc1ccc(NC(=O)c2ccccc2O)cc1	HCV inhibitor 12.6µM (no result: Marburg entry inh, Lassa entry inh)
COC(CNC(=O)c1ccc(CS(=O)(=O)c2ccc(C)cc2)o1)OC	Pf growth 96h 2.6µM
CNCCCOc1ccc(C)cc1Br	none (no result: Pf growth 48h)
CC/C(=N\Nc1ccccc1[N+](=O)[O-])c1ccc(O)cc1	Marburg entry inh inconclusive, Lassa entry inh inconclusive
CC(=O)Nc1ccc(Nc2cc3c(cn2)nc(-c2cccc(F)c2)n3C)cc1	none (no result: Marburg entry inh, Pf growth 48h, HCV inhibitor, Pf growth 96h, Lassa entry inh)
CC(C)Sc1ncc(Cl)c(C(=O)N(Cc2ccc(N(C)C)cc2)C2CCS(=O)(=O)C2)n1 (stereo not drawn)	Marburg entry inh inconclusive (no result: Pf growth 48h, HCV inhibitor, Pf growth 96h)
CCOc1ccc(-n2c(SCC(=O)Nc3nccs3)nc3c(c2=O)SCC3)cc1	none (no result: Marburg entry inh, Lassa entry inh)
O=C1CSC(c2cn(-c3ccccc3)nc2-c2cc3ccccc3oc2=O)N1Cc1ccco1 (stereo not drawn)	Marburg entry inh inconclusive, Pf growth 48h 10µM, HCV inhibitor inconclusive, Pf growth 96h inconclusive
COc1cccc2cc(C(=O)NCCc3c(C)[nH]c4ccc(Br)cc34)c(=O)oc12	Lassa entry inh inconclusive (no result: Pf growth 48h, HCV inhibitor, Pf growth 96h)
